Data as given in paper PMC6925144, “A prospective compound screening contest identified broader inhibitors for Sirtuin 1” (Scientific Reports, 2019).
Over roughly 3,200 compounds, “TSA(with NAD+) / Primary screening (TSA) / delta Tm (K)” has its median near -0.04; the highest 2% begin near 0.37. Many of the other results were omitted from the sample, so the highest values are more common in it than they were.

target: NAD-dependent deacetylase Sirtuin 1 (human, UniProt Q96EB6); test: primary screen, delta tm; set-up: single well (n = 1, as 'the same TSA'); conditions: 10 µM
Procedure: A total of 3,192 compounds extracted from the proposed lists were first screened by thermal shift assay (TSA), which determined a melting temperature shift (ΔTm) of Sirtuin 1 upon the addition of a test compound at a concentration of 10 µM (n = 1) with primary hit criteria of ΔTm > 0.45 K or ΔTm < −1.5 K. Primary hits (48 compounds) were retested in the same assay at three concentrations (5, 10, 20 µM, n = 4) for hit confirmation and for dose-dependency check. Secondary hits (41 compounds) were checked their selectivity for Sirtuin 1 based on counterscreening on unrelated protein targets (bovine carbonic anhydrase (CA) and recombinant SH2 domain of hABL1 kinase (ABL1)) at three different concentrations (5, 10, 20 µM, n = 4), which yielded 38 hit compounds, hereafter referred to as TSA hits. The TSA screening above was conducted in the absence of NAD+. As noted, the structure of Sirtuin 1 is different in the presence of NAD+ and substrate. The chemical profile of TSA hits found from the different conditions could be different. […] As a result, 39 TSA hits were found.

Chain of NAD-dependent deacetylase Sirtuin 1 (Q96EB6 2-747 limits assumed): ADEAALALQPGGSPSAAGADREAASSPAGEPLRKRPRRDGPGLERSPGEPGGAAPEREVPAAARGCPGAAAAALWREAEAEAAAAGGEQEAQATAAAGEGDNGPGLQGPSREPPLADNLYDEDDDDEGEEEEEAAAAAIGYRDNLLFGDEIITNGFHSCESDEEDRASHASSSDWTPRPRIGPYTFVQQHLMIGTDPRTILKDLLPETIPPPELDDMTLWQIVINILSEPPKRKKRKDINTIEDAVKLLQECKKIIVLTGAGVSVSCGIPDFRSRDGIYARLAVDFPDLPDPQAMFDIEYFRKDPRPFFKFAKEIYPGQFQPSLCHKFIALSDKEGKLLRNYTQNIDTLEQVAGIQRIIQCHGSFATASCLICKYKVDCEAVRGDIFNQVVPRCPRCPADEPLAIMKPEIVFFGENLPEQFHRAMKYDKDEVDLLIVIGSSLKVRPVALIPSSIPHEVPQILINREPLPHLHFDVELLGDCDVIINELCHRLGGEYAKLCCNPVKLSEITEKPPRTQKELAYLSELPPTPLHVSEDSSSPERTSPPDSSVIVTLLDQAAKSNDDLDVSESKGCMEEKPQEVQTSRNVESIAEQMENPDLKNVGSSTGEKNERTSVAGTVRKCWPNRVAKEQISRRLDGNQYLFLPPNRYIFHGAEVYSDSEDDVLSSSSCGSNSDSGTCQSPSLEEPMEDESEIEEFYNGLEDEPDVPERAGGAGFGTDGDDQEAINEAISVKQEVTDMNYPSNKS

Q: For `COc1ccccc1NC(=O)COc1ccc(C(=O)OCC(=O)NC23CC4CC(CC(C4)C2)C3)cc1OC`, which “TSA(with NAD+) / Primary screening (TSA) / delta Tm (K)” value is on record?
A: 0.13 K

Q: `CC(=O)N1N=C(c2ccc(O)cc2)CC1c1ccccc1` (centres unmarked) was tested. Which “TSA(with NAD+) / Primary screening (TSA) / delta Tm (K)” value did it give?
A: 0.36 K

Q: For `Cc1ccc(N(C)S(=O)(=O)c2cccc(C(=O)Nc3cc(F)ccc3C)c2)cc1`, which “TSA(with NAD+) / Primary screening (TSA) / delta Tm (K)” value is on record?
A: -0.01 K

Q: How did the “TSA(with NAD+) / Primary screening (TSA) / delta Tm (K)” value turn out when `N#CC(C(=O)c1ccc(NS(=O)(=O)c2ccccc2)cc1)c1nc(-c2ccccn2)cs1` (centres unmarked) was run?
A: 0.47 K

Q: For `CC1CCc2sc(C(=O)Nc3ccccc3Cc3ccccc3)cc2C1` (centres unmarked), which “TSA(with NAD+) / Primary screening (TSA) / delta Tm (K)” value is on record?
A: -0.13 K

Q: How did the “TSA(with NAD+) / Primary screening (TSA) / delta Tm (K)” value turn out when `CN(c1cccc(Cl)c1)S(=O)(=O)c1cccc(C(=O)Nc2cccc(C#N)c2)c1` was run?
A: 0.45 K

Q: How did the “TSA(with NAD+) / Primary screening (TSA) / delta Tm (K)” value turn out when `O=c1cc(CSc2ncc(C(F)(F)F)cc2Cl)nc2ccccn12` was run?
A: -0.23 K

Q: How did the “TSA(with NAD+) / Primary screening (TSA) / delta Tm (K)” value turn out when `Cn1c(-c2ccccc2)c(C=O)c2ccccc21` was run?
A: -0.32 K

Q: With `O=C(CSc1nnnn1-c1ccc(O)cc1)N1N=C(c2ccc3ccccc3c2)CC1c1ccccc1` (centres unmarked) as the molecule, how does the “TSA(with NAD+) / Primary screening (TSA) / delta Tm (K)” value read?
A: 0.66 K

Q: `CCNC(=O)c1cccc(NC(=O)C2CCN(S(=O)(=O)c3cc(C(C)(C)C)ccc3C)CC2)c1` was tested. Which “TSA(with NAD+) / Primary screening (TSA) / delta Tm (K)” value did it give?
A: 0.16 K

Q: How did the “TSA(with NAD+) / Primary screening (TSA) / delta Tm (K)” value turn out when `O=C1CCc2cc(NC(=O)c3cccnc3)ccc2N1` was run?
A: -0.13 K

Q: For `C=C(Br)CN`, which “TSA(with NAD+) / Primary screening (TSA) / delta Tm (K)” value is on record?
A: 0.06 K

Q: `O=C(COC(=O)C1=COCCO1)Nc1cccc2ccccc12` was tested. Which “TSA(with NAD+) / Primary screening (TSA) / delta Tm (K)” value did it give?
A: 0.09 K

Q: Which “TSA(with NAD+) / Primary screening (TSA) / delta Tm (K)” value does the source give for `O=C(NCc1ccccc1O)c1ccc2c(c1)C(=O)c1ccccc1-2` here?
A: -0.03 K

Q: How did the “TSA(with NAD+) / Primary screening (TSA) / delta Tm (K)” value turn out when `O=C(O)c1ccc2[nH]c(C(F)(F)F)nc2c1` was run?
A: -0.14 K

Q: How did the “TSA(with NAD+) / Primary screening (TSA) / delta Tm (K)” value turn out when `CCc1c(C)c(C#N)c2nc3ccccc3n2c1Cl` was run?
A: -0.05 K

Q: With `CCOC(=O)C1=C(COC(=O)c2sc(-c3ccco3)nc2-c2ccccc2)NC(=O)NC1` as the molecule, how does the “TSA(with NAD+) / Primary screening (TSA) / delta Tm (K)” value read?
A: 0.06 K

Q: How did the “TSA(with NAD+) / Primary screening (TSA) / delta Tm (K)” value turn out when `CN(c1ccccc1)S(=O)(=O)c1cccc(C(=O)Nc2ccccc2-c2ccccc2)c1` was run?
A: -0.02 K

Q: `O=C1NC(=O)C(=Cc2cn(-c3ccccc3)nc2-c2cc3ccccc3o2)C(=O)N1` was tested. Which “TSA(with NAD+) / Primary screening (TSA) / delta Tm (K)” value did it give?
A: -0.11 K

Q: Which “TSA(with NAD+) / Primary screening (TSA) / delta Tm (K)” value does the source give for `COC(=O)c1ccc(C2NC(=O)NC3=C2C(=O)N(CC(C)O)C3)cc1` (centres unmarked) here?
A: -0.05 K

Q: Which “TSA(with NAD+) / Primary screening (TSA) / delta Tm (K)” value does the source give for `COc1ccc2cc(/C=C/C(=O)Nc3ccc(C(N)=O)cc3)ccc2c1` here?
A: 0.76 K

Q: With `Cc1ccccc1CNC(=O)CSc1nc2ccsc2c(=O)n1C` as the molecule, how does the “TSA(with NAD+) / Primary screening (TSA) / delta Tm (K)” value read?
A: -0.22 K

Q: How did the “TSA(with NAD+) / Primary screening (TSA) / delta Tm (K)” value turn out when `NC(=O)c1oc2ccccc2c1NC(=O)Cc1ccc(Cl)c(Cl)c1` was run?
A: 0.12 K

Q: With `Cc1c(CCC#N)c(Cl)n2c(nc3ccccc32)c1C#N` as the molecule, how does the “TSA(with NAD+) / Primary screening (TSA) / delta Tm (K)” value read?
A: -0.03 K

Q: Which “TSA(with NAD+) / Primary screening (TSA) / delta Tm (K)” value does the source give for `NC(=O)C1CCN(c2nc(CSc3ccccc3)nc3sc4c(c23)CCCC4)CC1` here?
A: 2.22 K

Q: For `COc1ccc(NC(=O)c2cccc(S(=O)(=O)N(C)c3ccc(OC)cc3)c2)cc1`, which “TSA(with NAD+) / Primary screening (TSA) / delta Tm (K)” value is on record?
A: -0.02 K

Q: With `O=C1NC(C(=O)O)=CC(c2ccccc2C(F)(F)F)N1` (centres unmarked) as the molecule, how does the “TSA(with NAD+) / Primary screening (TSA) / delta Tm (K)” value read?
A: -0.12 K

Q: Which “TSA(with NAD+) / Primary screening (TSA) / delta Tm (K)” value does the source give for `CCc1c(C)c(C#N)c2nc3ccccc3n2c1S` here?
A: 0.46 K

Q: With `Cc1csc2c(N3CC4CCCN4CC3C)ncnc12` (centres unmarked) as the molecule, how does the “TSA(with NAD+) / Primary screening (TSA) / delta Tm (K)” value read?
A: -0.19 K

Q: Which “TSA(with NAD+) / Primary screening (TSA) / delta Tm (K)” value does the source give for `O=C(COC(=O)c1ccc2c(c1)S(=O)(=O)c1ccccc1C2=O)Nc1ncc(Cl)cc1Cl` here?
A: 0.15 K

Q: For `COc1cc(C(C)=O)ccc1COc1ccc(C(=O)OC(C)C(=O)NC23CC4CC(CC(C4)C2)C3)cc1OC` (centres unmarked), which “TSA(with NAD+) / Primary screening (TSA) / delta Tm (K)” value is on record?
A: 0.09 K

Q: `C=CCOc1ccc(C2C(C(=O)c3ccc(C)o3)=C(O)C(=O)N2CCCN2CCOCC2)cc1` (centres unmarked) was tested. Which “TSA(with NAD+) / Primary screening (TSA) / delta Tm (K)” value did it give?
A: -0.04 K

Q: With `CN(c1ccccc1)S(=O)(=O)c1ccc(C(=O)Nc2cccc(S(=O)(=O)N3CCOCC3)c2)cc1` as the molecule, how does the “TSA(with NAD+) / Primary screening (TSA) / delta Tm (K)” value read?
A: -0.01 K

Q: Which “TSA(with NAD+) / Primary screening (TSA) / delta Tm (K)” value does the source give for `CC1CN(C(=O)/C=C/c2ccc(C(=O)O)cc2)CC(C)(C)O1` (centres unmarked) here?
A: -0.13 K

Q: With `CCCOc1ccc(C2C(C(=O)c3ccc(F)cc3)=C(O)C(=O)N2CCCN2CCOCC2)cc1` (centres unmarked) as the molecule, how does the “TSA(with NAD+) / Primary screening (TSA) / delta Tm (K)” value read?
A: 0.06 K

Q: Which “TSA(with NAD+) / Primary screening (TSA) / delta Tm (K)” value does the source give for `CCCCn1ccnc1C(=O)c1cccc(S(=O)(=O)N(C)c2ccccc2)c1` here?
A: -0.08 K

Q: Which “TSA(with NAD+) / Primary screening (TSA) / delta Tm (K)” value does the source give for `CC12CCC(C/C1=N/N=C1/CC3CCC1(C)C3(C)C)C2(C)C` here?
A: -0.29 K

Q: With `NC(=O)c1cc(NC(=O)CC(c2ccccc2)c2ccccc2)cc(C(N)=O)c1` as the molecule, how does the “TSA(with NAD+) / Primary screening (TSA) / delta Tm (K)” value read?
A: -0.06 K

Q: `COc1ccc(N(C)S(=O)(=O)c2cccc(C(=O)Nc3ccc(Br)c(C(F)(F)F)c3)c2)cc1` was tested. Which “TSA(with NAD+) / Primary screening (TSA) / delta Tm (K)” value did it give?
A: 0.69 K

Q: Which “TSA(with NAD+) / Primary screening (TSA) / delta Tm (K)” value does the source give for `COc1ccc(-c2cc(NC(=O)CCNC(=O)c3ccc(Cl)cc3)ccc2OC(F)F)cc1` here?
A: 0.45 K

Q: How did the “TSA(with NAD+) / Primary screening (TSA) / delta Tm (K)” value turn out when `CC(OC(=O)Cc1c[nH]c2ccccc12)C(=O)Nc1ccc(C(N)=O)cc1` (centres unmarked) was run?
A: 0.12 K

Q: For `O=C(CCc1ccccc1)NC1CCN(c2ccc([N+](=O)[O-])c3cccnc23)CC1`, which “TSA(with NAD+) / Primary screening (TSA) / delta Tm (K)” value is on record?
A: -0.21 K

Q: `N#CCCC(C#N)CN1CCC(CCc2ccc(O)cc2)CC1` (centres unmarked) was tested. Which “TSA(with NAD+) / Primary screening (TSA) / delta Tm (K)” value did it give?
A: -0.14 K

Q: Which “TSA(with NAD+) / Primary screening (TSA) / delta Tm (K)” value does the source give for `Cc1ccc2nc(-c3ccccc3)c(N)n2c1` here?
A: 0.38 K

Q: `CC1(c2cccc(NC(=O)c3ccc4c(c3)CCC4)c2)NC(=O)NC1=O` (centres unmarked) was tested. Which “TSA(with NAD+) / Primary screening (TSA) / delta Tm (K)” value did it give?
A: -0.13 K

Q: How did the “TSA(with NAD+) / Primary screening (TSA) / delta Tm (K)” value turn out when `Cc1sc2nc(CSc3ccccc3)nc(N3CCC(C(N)=O)CC3)c2c1C` was run?
A: 0.49 K

Q: For `NCCC[C@@H](N)C(=O)O`, which “TSA(with NAD+) / Primary screening (TSA) / delta Tm (K)” value is on record?
A: -0.08 K

Q: Which “TSA(with NAD+) / Primary screening (TSA) / delta Tm (K)” value does the source give for `CCN(CC(=O)Nc1ccc(OC)cc1)CC(=O)Nc1ccc(C(N)=O)cc1` here?
A: -0.04 K

Q: `O=C(CN1CCCCCCC1=O)NCCc1nc2ccccc2[nH]1` was tested. Which “TSA(with NAD+) / Primary screening (TSA) / delta Tm (K)” value did it give?
A: -0.22 K

Q: Which “TSA(with NAD+) / Primary screening (TSA) / delta Tm (K)” value does the source give for `CCCNc1nnc(S)s1` here?
A: -0.33 K

Q: How did the “TSA(with NAD+) / Primary screening (TSA) / delta Tm (K)” value turn out when `O=C(CCCc1nc2ccccc2c(=O)[nH]1)N1CC2CC3CC(C2)CC1C3` was run?
A: -0.01 K

Q: Which “TSA(with NAD+) / Primary screening (TSA) / delta Tm (K)” value does the source give for `COc1ccc(CC(=O)NCCNC(=O)c2ccc(C)c(F)c2)cc1` here?
A: -0.13 K

Q: With `O=C(Nc1ccc2c3c(cccc13)CC2)N1CCC(n2cncn2)CC1` as the molecule, how does the “TSA(with NAD+) / Primary screening (TSA) / delta Tm (K)” value read?
A: -0.08 K

Q: With `O=C(CCc1c[nH]c2ccccc12)NCCc1ccco1` as the molecule, how does the “TSA(with NAD+) / Primary screening (TSA) / delta Tm (K)” value read?
A: -0.11 K

Q: With `COc1ccc(N(C)S(=O)(=O)c2cccc(C(=O)Nc3ncc(C(N)=O)s3)c2)cc1` as the molecule, how does the “TSA(with NAD+) / Primary screening (TSA) / delta Tm (K)” value read?
A: -0.03 K

Q: For `Cc1nc(N2CCC(C(N)=O)CC2)c2c3c(sc2n1)CCC3`, which “TSA(with NAD+) / Primary screening (TSA) / delta Tm (K)” value is on record?
A: 0.01 K

Q: `Cc1ccc(-n2nnnc2SCc2nc3c(cnn3-c3ccccc3)c(=O)[nH]2)cc1` was tested. Which “TSA(with NAD+) / Primary screening (TSA) / delta Tm (K)” value did it give?
A: -0.11 K

Q: Which “TSA(with NAD+) / Primary screening (TSA) / delta Tm (K)” value does the source give for `Cc1ccc(N(C)S(=O)(=O)c2cccc(C(=O)Nc3ccc(C(N)=O)cc3)c2)cc1` here?
A: 0.46 K

Q: Which “TSA(with NAD+) / Primary screening (TSA) / delta Tm (K)” value does the source give for `COc1ccc(N(C)S(=O)(=O)c2cccc(C(=O)Nc3ccc(Br)cc3)c2)cc1` here?
A: 1.36 K
